Rows were chosen to be rich in hits. Some 6% of all compounds tested hit in one or more screens of this group.
D1 agonist: agonists of human D1 dopamine receptor. 360,000 compounds, 1% hits. AID 504660. activation, % at 2 µM. P21728. HEK293 T-REx D1 cells, calcium flux, agonist mode; in the data active = activation above about 30%
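Inducible HEK293 T-REx D1 cells, force-coupled to calcium signalling, were plated at 4000 cells/well with tetracycline and held overnight at 30 C. After no-wash calcium dye loading, compound-evoked calcium rise over 180 s flagged agonists.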
D1 PAM: enhances dopamine response at the human D1 receptor; P21728; HEK293 TREx D1 cells, calcium flux, dopamine EC20 potentiation; potentiation, % at 10 µM; 360,000 compounds, 0.036% hits; AID 504651; in the data active = potentiation above about 30%
D1 antag: human D1 dopamine receptor antagonism. HEK293 TREx D1 cells, calcium flux, dopamine EC80; stronger effect = lower value. activity change, negative = inhibition, % at 10 µM. P21728. AID 504652. 360,000 compounds, 3.2% hits; in the data active = activity change below about -30%
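Tetracycline-induced HEK293 Trex D1 cells, force-coupled to calcium, dye-loaded; compounds added and read 180 s, then EC80 dopamine added and calcium flux tracked kinetically another 180 s.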
D3 antag: antagonists of human D3 dopamine receptor | P35462 | D3R cells, DiscoveRx beta-arrestin luminescence, antagonist mode; stronger effect = lower value | max response, negative = inhibition, % | 360,000 compounds, 2.5% hits | AID 652054; in the data active = max response below about -50%; inconclusive = no clear call, values can overlap the other calls
Target sequence (P35462 whole entry, looked up): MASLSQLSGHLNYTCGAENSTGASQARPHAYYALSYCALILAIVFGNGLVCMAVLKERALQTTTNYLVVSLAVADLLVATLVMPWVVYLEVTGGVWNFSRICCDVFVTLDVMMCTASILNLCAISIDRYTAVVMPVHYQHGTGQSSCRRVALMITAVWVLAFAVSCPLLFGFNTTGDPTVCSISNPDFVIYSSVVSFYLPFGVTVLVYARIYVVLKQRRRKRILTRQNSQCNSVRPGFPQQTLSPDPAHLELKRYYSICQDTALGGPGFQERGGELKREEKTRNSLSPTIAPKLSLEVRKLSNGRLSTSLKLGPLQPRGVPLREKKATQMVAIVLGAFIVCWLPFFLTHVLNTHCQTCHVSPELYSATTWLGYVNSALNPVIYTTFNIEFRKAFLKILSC
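Cells plated overnight at 1500 cells/well, then exposed to library compounds with dopamine controls for 90 minutes at 37 degrees C. DiscoveRx reagent added for 30–60 minutes at room temperature; luminescence read, quantitative HTS format.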
D3 ag: agonists of human D3 dopamine receptor | AID 652048 | max activation, % | 410,000 compounds, 0.58% hits | D3R DiscoveRx beta-arrestin cells, luminescence, 90 min; in the data active = max activation above about 30%
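Agonist-mode cell screen: cells plated at 1500/well and incubated overnight at 37 °C, then exposed to library compounds for 90 min at 37 °C. Detection reagent was added for 30–60 min at room temperature, and luminescence was read.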
Each line names hits and unclear results; the compound was inactive in the other large screens.

CC(COc1ccc(/C=C/c2ccccc2)cc1)[N+](C)(C)C (centres undefined)	none
O=C1N/C(=N\S(=O)(=O)Cc2ccccc2)S/C1=C/c1cc([N+](=O)[O-])ccc1O	D1 agonist 267, D3 antag inconclusive
CC1CCCCN1S(=O)(=O)Cc1ccccc1Cl (centres undefined)	D1 antag -86.9
CCC(=O)C1=C(c2cccc([N+](=O)[O-])c2)N(C(=O)CC)n2c(nnc2C2CCCCC2)S1	none (no result: D1 antag, D3 antag)
CC(=O)Nc1sc(/C(C#N)=C/c2ccc(Cl)c(Cl)c2)nc1-c1ccc(C)cc1	D1 agonist 283.5, D1 antag -49.0
CC(=O)c1ccc(NC(=O)NCCc2c[nH]c3ccccc23)cc1	none (no result: D3 antag)
O=C(CN1CCCCCC1)Nc1cc(C(F)(F)F)ccc1Cl	D3 antag -77.4
Cc1ccc(S(=O)(=O)N2C[C@@H]3[C@H]4CC[C@H](C4)[C@@H]3[C@@H](C)[C@@H]2C2CCCCC2=O)cc1 (some centres undefined)	none (no result: D1 agonist, D1 PAM, D1 antag)
CC1CCN(CCCn2c(=S)[nH]c3ccc(N4CCOCC4)cc3c2=O)CC1	D3 antag -80.9
Cc1cc(=O)n(CC(=O)NC(C)c2ccccc2)c2c1c(C)nn2C (centres undefined)	none (no result: D3 antag)
CCC(=O)N1c2ccc(S(=O)(=O)N3CCCCCC3)cc2CC1C (centres undefined)	none (no result: D3 antag)
COc1ccc(OCCCN2CCCCCC2)cc1	D3 antag -64
Cc1nnc(SCc2nc(-c3ccc(Cl)cc3)no2)n1-c1ccc(F)cc1	D1 antag -33 (no result: D3 antag)
Cc1ccc(S(=O)(=O)N2[C@@H](c3ccccc3F)C(C(=O)O)=CC[C@H]2c2ccc(Cl)c(Cl)c2)cc1	D1 agonist 58.4
Cc1ccc(S(=O)(=O)/C(C#N)=C/c2c(N3CCC(C(N)=O)CC3)nc3c(C)cccn3c2=O)cc1	D1 antag -47, D3 antag inconclusive
COCCn1c(-c2ccc(Br)cc2)csc1=Nc1cccnc1	D1 antag -34
O=C1CN(C(=O)COc2ccc(Br)cc2Br)c2ccccc2N1	none
CCN(c1ccccc1)S(=O)(=O)c1cccc(C(=O)NCC(c2ccc(OC)cc2)N2CCCCC2)c1 (centres undefined)	D3 antag -122 (no result: D1 agonist, D1 PAM, D1 antag)
Cc1ccc2nc(Cl)c(C3CC(c4cccs4)=NN3C(=O)CCCC(=O)O)cc2c1 (centres undefined)	D3 ag 32
CCOC(=O)c1c(-c2ccc3ccccc3c2)csc1NC(=O)CCCC(=O)O	D1 antag -55.9
CO/N=C(/C(=O)N[C@@H]1C(=O)N2C(C(=O)O)=C(COC(N)=O)CS[C@H]12)c1ccco1	none (no result: D1 agonist, D1 PAM, D1 antag, D3 antag)
O=[N+]([O-])c1ccc(S(=O)(=O)Nc2ccncc2)cc1	none
N#Cc1ccccc1S(=O)(=O)N1CCN(CC(=O)Nc2ccnn2C2CCCC2)CC1	none
Cc1ccc(S(=O)(=O)NCCc2cn3ccsc3n2)cc1	D1 antag -73 (no result: D3 antag)
CCC(=O)Nc1ccc(NC(=O)c2cc3ccccc3o2)cc1	none
COc1ccc2c(c1)CC(C(=O)NCCCN1CCN(c3ccccc3F)CC1)CO2 (centres undefined)	none (no result: D3 antag)
COc1ccc(N2CCN(C(=O)Cc3noc4ccc(C)cc34)CC2)cc1	none (no result: D3 antag)
COc1cc(/C=C2/C(=N)N3C(=NC2=O)SN=C3S(C)(=O)=O)ccc1OS(=O)(=O)c1ccccc1	none (no result: D3 antag, D3 ag)
CCn1cc(C(=O)OCC(=O)OC2CC(C)CCC2C(C)C)c(=O)c2ccc(C)nc21 (centres undefined)	D3 antag -81
CCN(Cc1ccccc1)S(=O)(=O)c1ccc(-c2coc(C)n2)cc1	none (no result: D3 antag)
CC(C)c1cc(-c2nc(-c3ccc(Cl)cc3)no2)n[nH]1	D1 antag -38.1 (no result: D3 antag)
O=C(CCN1C(=O)/C(=C/c2cccs2)SC1=S)Nc1ccccn1	D1 agonist 45
NS(=O)(=O)c1cccc(NC(=O)CCSc2ccccc2Cl)c1	none
CCOC(=O)CSC1=N/C(=C\c2cccnc2)C(=O)N1c1ccc(OC)cc1	none
CCC(C(=O)NCCCN(CC)Cc1ccccc1)n1nc(C)c2sc3ccccc3c2c1=O (centres undefined)	D3 antag -83.7
Cc1ccc(-c2nc3c(C)cc(Br)cn3c2Cc2cccc(F)c2)cc1	D3 antag -57 (no result: D1 agonist, D1 PAM, D1 antag)
Nc1ncc(Br)cc1S(=O)(=O)Nc1cc(C(F)(F)F)cc(C(F)(F)F)c1	D1 antag -34
Cc1ccccc1Cn1c(=O)n(CCc2ccccc2)c(=O)c2sc3ccccc3c21	none (no result: D3 antag)
CCOC(=O)c1sc(N2N=C(C)/C(=C\c3ccc(OCC(=O)OC)cc3)C2=O)nc1C	D3 antag -70.3
CCN1C(=NCCCCO)N[C@@H](c2ccccc2)C(C(=O)OC)=C1C	none (no result: D3 antag, D3 ag)
Cc1cccn2c(=O)c(/C=C(\C#N)S(=O)(=O)c3ccccc3)c(N3CCC(C(N)=O)CC3)nc12	D3 antag inconclusive
CCOc1ccccc1CNC(=O)c1ccc2c(c1)nc1n2CCCCC1	none (no result: D3 antag)
CCc1ccc(S(=O)(=O)Nc2ccccn2)cc1	none
CC(=O)c1ccc(N2CCN(C(=S)Nc3cccc(Cl)c3)CC2)cc1	D1 antag -37
Cc1ccc(NS(=O)(=O)c2cc(C(=O)N3CCCC3)ccc2C)cc1C	none
O=C(Nc1ccc(F)c(F)c1)c1cc(S(=O)(=O)NCc2ccc3c(c2)OCO3)ccc1F	none (no result: D3 antag)
Cc1ccc(C(=O)NCCN2CCC(n3c(=O)[nH]c4ccccc43)CC2)cc1C	D3 antag -111 (no result: D1 agonist, D1 PAM, D1 antag)
COc1ccccc1CNC(=O)CCCCn1c(=O)c2ccccc2n(CC(=O)Nc2c(C)cc(C)cc2C)c1=O	none (no result: D3 antag)
O=S(=O)(c1ccc(F)cc1)N1CCN(CC(O)COc2ccccc2F)CC1 (centres undefined)	none
OC(c1ccccc1)(c1ccccc1)C1CCN(CCCOc2ccccc2Cl)CC1	D3 antag -80 (no result: D1 agonist, D1 PAM, D1 antag)
O=C(O)CCCN1C(=O)C(=O)/C(=C(/O)c2ccccc2)C1/C=C/c1ccccc1 (centres undefined)	D1 antag -31
CC1CC(C)(C)N(C(=O)CN2CCN(C)CC2)c2ccccc21 (centres undefined)	D3 antag inconclusive
COc1ccc(-c2c(C)sc(NC(=O)c3ccnn3C)c2C#N)cc1	D3 ag 54.5
CCOC(=O)c1ccc(NC(=O)c2nc(SC(C)C)ncc2Cl)cc1	none (no result: D3 antag)
Cc1ccc(-n2nnnc2SCC(=O)Nc2sccc2C#N)cc1	D1 antag -65.7, D3 antag inconclusive
COc1cc(CNC(C)(C)C)ccc1OCC(=O)NC(C)(C)C	none
CCOC(=O)/C(C#N)=C\C=C1C=CN(C)C=C1	D1 agonist 45.0
Fc1ccc(-c2nc3cnccn3c2NC2CCCC2)cc1	D1 antag -36.3
CC1=Nc2cc(Cl)ccc2Oc2ccccc21	none
O=C(CCS(=O)(=O)c1cc2c(cc1Cl)NC(=O)CO2)NCc1ccc(F)cc1	D1 antag -35
OC(CSc1ccccc1Cl)CN1CCN(c2ccc(F)cc2)CC1 (centres undefined)	D3 antag -81
Cc1cc(C(=O)CN2C(=O)NC3(CCCC3)C2=O)c(C)n1-c1ccc2c(c1)OCO2	none
COc1ccc(CNC(=O)c2cc(-c3ccccc3OC)on2)cc1	D3 antag -63
CC(=O)c1ccc(NC(=O)COC(=O)CCC2CCCC2)cc1	none (no result: D1 agonist, D1 PAM, D1 antag)
Cc1cccc(NC(=S)N2CCN(c3cc(C)ccc3C)CC2)c1	D1 antag -34.8
CCc1nonc1NC(=O)c1oc2c(C)c(C)ccc2c1C	D3 antag -52
COc1ccc(-n2ncc3c(NCCCOC(C)C)ncnc32)cc1	none (no result: D3 antag)

Bioassay records (PubChem BioAssay)
